From PubChem BioAssay (Tox21) come the findings set out here.

Experiment [1] is described as follows: qHTS assay for small molecule agonists of the p53 signaling pathway (AID 651631; calls by dose curve; further: nearly all actives have a fitted effect of over 15% in size; further: potency means the concentration at half of the fitted maximal effect). The method in brief:
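Readout was fluorescence from the LiveBLAzer FRET substrate, applied for 2 h at room temperature after 16 h compound exposure at 37 °C. Cells were the p53RE-bla HCT-116 line, with beta-lactamase driven by p53 response elements.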
In general terms: Quantitative high-throughput screening tests each substance at several concentrations.

Experiment [2] can be described thus: qHTS assay for small molecules that induce genotoxicity in human embryonic kidney cells expressing luciferase-tagged ATAD5 (AID 651632). Further: nearly all actives have a fitted effect of over 15% in size. Further: potency means the concentration at half of the fitted maximal effect. The method in brief:
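DMSO vehicle served as the control. HEK293T reporter cells, 16 hr at 37C, then 30 min Amplite at room temperature; ATAD5 induction is measured as luciferase activity.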

Experiment [3] in a line: qHTS assay for small molecule agonists of the p53 signaling pathway - cell viability (AID 651633; calls by dose curve; further: nearly all actives have a fitted effect of over 30% in size; further: potency means the concentration at half of the fitted maximal effect). Summed up: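 p53RE-bla cells were treated with compound for 16 hours at 37 C. Cytotoxicity was then measured as CellTiter-Glo luminescence after 30 min at room temperature.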
Experiment [4] in a line: qHTS assay for small molecules that induce genotoxicity in human embryonic kidney cells expressing luciferase-tagged ATAD5 - cell viability (AID 651634; calls by dose curve; further: nearly all actives have a fitted effect of over 25% in size; further: potency means the concentration at half of the fitted maximal effect). The method in brief: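 Here HEK293T cells with the ATAD5 luciferase reporter are incubated with test compounds for 15.5 hr, and cytotoxicity is then gauged by measuring protease activity in live cells using fluorescence.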

Experiment [5] is described as follows: qHTS assay for small molecule disruptors of the mitochondrial membrane potential - cell viability (AID 720634; calls by dose curve; further: nearly all actives have a fitted effect of over 20% in size; further: potency means the concentration at half of the fitted maximal effect). The method in brief:
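Viability of HepG2 cells is scored from ATP content by luminescence; cells are exposed to compound for 1 hr at 37 C and 5% CO2, then dosed with m-MPI dye before the CellTiter-Glo reagent.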

A short description of experiment [6]: qHTS assay for small molecule disruptors of the mitochondrial membrane potential (AID 720635). Further: potency means the concentration at half of the fitted maximal effect. Summed up: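 HepG2 cells exposed to compound 1 hr at 37C, then Mito-MPS dye 30 min. Ratio read of aggregate (540/590 nm) versus monomer (490/535 nm) fluorescence.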
Experiment [7] is described as follows: qHTS assay to test for compound auto fluorescence at 590 nm (red) in HepG2 cells (AID 720674). Summed up: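 Fluorescence at 590 nm emission following 540 nm excitation was recorded from HepG2 wells one hour after compound transfer, with DMSO-only wells as vehicle and Rose Bengal sodium equivalency as the scale.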
Experiment [8] can be described thus: qHTS assay to test for compound auto fluorescence at 535 nm (green) in HepG2 cells (AID 720675).
Experiment [9] in a line: qHTS assay to test for compound auto fluorescence at 460 nm (blue) in HEK293 cells (AID 720678). Further: potency means the concentration at half of the fitted maximal effect. The method in brief: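 Measured: blue fluorescence (Ex 405/Em 460 nm) of compound-treated HEK293 cells, incubated overnight at 37C with 5% CO2 and scaled to triamterene equivalents.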
The nature of experiment [10]: qHTS assay to test for compound auto fluorescence at 590 nm (red) in HEK293 cells (AID 720679). Summed up: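 Using HEK293 cells at 2,000 per well, the screen added 23 nL of each compound after cell attachment and incubated overnight (37C, 5% CO2). The plate reader then captured red-label fluorescence, Ex/Em 540/590nm.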

SMILES strings stand for the structures. Where “and” joins values, the source holds several entries; their conditions need not be identical. Identical values can stand only once. Values without a mark were called inactive. Inconclusive results are not listed. Calls of active or inactive are those of the source. Unless noted, the call rests on the fitted dose curve; in most records, active means well fitted curve in the direction sought with a large enough effect in the repeat runs; inconclusive means weak or mixed curves; inactive means no such curve, though single readings can be large; an effect the other way counts as inactive or inconclusive.
Tags describe the fitted curve by direction and shape or compound fluorescence and quenching.

`NC(=O)CC[C@@H]1NC(=O)[C@H](Cc2ccccc2)NC(=O)[C@H](Cc2ccc(O)cc2)NC(=O)CCSSC[C@@H](C(=O)N2CCC[C@H]2C(=O)N[C@@H](CCCN=C(N)N)C(=O)NCC(N)=O)NC(=O)[C@H](CC(N)=O)NC1=O`: the Potency entry in [1], in [2], in experiment [3], in experiment [4], in experiment [5] and in experiment [6] was “inactive” in each case. For the same compound, the Potency result in experiment [7], in [8], in [9] and in experiment [10] was “inactive” each time.
Take `[O-][n+]1ccccc1SSc1cccc[n+]1[O-]`: the Potency is 2.66 µM (active) in experiment [1], 2.66 µM (active) in experiment [2], 7.5 µM (active) in experiment [4] and 0.668 µM (active) in experiment [6]. Also, the Potency result in experiment [3], in [5], in experiment [7], in [8], in experiment [9] and in experiment [10] was “inactive” throughout.
On to `CNC(=O)c1ccccc1`, for which the Potency result in experiment [1], in experiment [2], in [3], in experiment [4], in [5] and in experiment [6] was “inactive” throughout. Further, the Potency entry in experiment [7], in experiment [8], in experiment [9] and in experiment [10] was “inactive” each time.
For `CCCCCOC(=O)CCCC`, the Potency result in experiment [1], in experiment [2], in [3], in experiment [4], in experiment [5] and in experiment [6] was “inactive” in each case. In addition, the Potency entry in experiment [7], in experiment [8], in [9] and in experiment [10] was “inactive” in each case.
With `Clc1ccc2nsnc2c1NC1=NCCN1`, the Potency entry in experiment [1], in experiment [2], in experiment [3], in experiment [4], in experiment [5] and in [6] was “inactive” each time. For the same compound, the Potency result in experiment [7], in [8], in [9] and in experiment [10] was “inactive” each time.
In the case of `c1ccc(CSCc2ccccc2)cc1`, the Potency result in [1], in [2], in experiment [3], in [4], in experiment [5] and in experiment [7] was “inactive” throughout. Moreover, the Potency result in experiment [8], in experiment [9] and in experiment [10] was “inactive” each time. Further, the Potency in experiment [6] is 43.1 µM (active).
As to `Cc1cc(N)c(S(=O)(=O)O)cc1Cl`, the Potency entry in experiment [1], in [2], in [3], in [4], in experiment [5] and in experiment [6] was “inactive” throughout. In addition, the Potency entry in experiment [7], in [8], in experiment [9] and in experiment [10] was “inactive” each time.
With `CO[Si](CCCNc1ccccc1)(OC)OC`, the Potency entry in [1], in experiment [2], in experiment [3], in experiment [4], in [5] and in experiment [6] was “inactive” in each case. Besides, the Potency entry in [7], in experiment [8], in experiment [9] and in [10] was “inactive” throughout.
On to `COc1ccc(-c2ccc3cc(C(=O)O)ccc3c2)cc1C12CC3CC(CC(C3)C1)C2`, for which the Potency in [1] is 2.37 µM (active); in experiment [3], 3.76 µM (active). Moreover, the Potency result in experiment [2], in experiment [4], in experiment [5], in experiment [7], in experiment [8] and in experiment [9] was “inactive” in each case. Also, the Potency entry in [10] is “inactive”.
For the compound `CCC(C)(C)C1CCCCC1OC(C)=O` (stereo not given), the Potency result in experiment [1], in experiment [2], in experiment [3], in experiment [4], in [5] and in experiment [7] was “inactive” in each case. Further, the Potency entry in [8], in experiment [9] and in experiment [10] was “inactive” throughout.
Turning to `NNC(=O)c1cccc(C(=O)NN)c1`, the Potency result in [1], in [2], in experiment [3], in experiment [4], in experiment [5] and in experiment [7] was “inactive” in each case. The Potency result in experiment [8], in [9] and in experiment [10] was “inactive” throughout.
Regarding `O=C(Nc1ccc(Oc2ccc(Cl)cc2)c(Cl)c1)c1cc(I)cc(I)c1O`, the Potency was 10.6 µM (active) in [1], 4.22 µM (active) in experiment [3] and 2.37 µM (active) in experiment [6]. In addition, the Potency result in [2], in experiment [4], in experiment [5], in experiment [7], in experiment [8] and in [9] was “inactive” throughout. For the same compound, in [10], the Potency result was “inactive”.
With `N=C1N=C(N)c2cc3ccccc3cc21`, the Potency in experiment [1] is 9.69 µM (active); in experiment [2] it was 19.3 µM (active); in experiment [3] it was 12.2 µM (active); in experiment [6], 3.06 µM (active); in [9] it was 35.5 µM [fluorescent] (active). The Potency entry in experiment [4], in experiment [5], in experiment [7], in experiment [8] and in experiment [10] was “inactive” each time.
Consider `CSc1ccc(C(=O)c2[nH]c(=O)[nH]c2C)cc1`, for which the Potency entry in [1], in experiment [2], in experiment [3], in [4], in experiment [5] and in [6] was “inactive” throughout. Besides, the Potency result in experiment [7], in [8], in experiment [9] and in experiment [10] was “inactive” each time.
Regarding `C=C(C)C(=O)OCC[N+](C)(C)C`, the Potency result in experiment [1], in experiment [2], in [3], in [4], in experiment [5] and in [7] was “inactive” in each case. In addition, the Potency entry in experiment [8], in experiment [9] and in [10] was “inactive” each time.
Take `COC(=O)C1=C(C)NC(C)=C(C(=O)OCC(C)C)C1c1ccccc1[N+](=O)[O-]` (stereo not given): the Potency in [1] is 26.6 µM (active); in [4], 29.8 µM (active) and 48.6 µM (active); in [6], 11.9 µM (active) and 43.3 µM (active). The Potency result in experiment [2], in experiment [3], in experiment [5], in experiment [7], in experiment [8] and in [9] was “inactive” each time. Besides, the Potency entry in [10] is “inactive”.
`CCCCCCCCn1sc(Cl)c(Cl)c1=O`: the Potency in [1] was 17.2 µM (active); in experiment [3], 30.6 µM (active); in experiment [4], 19.3 µM (active); in experiment [5] it was 27.3 µM (active). The Potency result in experiment [2], in [7], in experiment [8], in experiment [9] and in [10] was “inactive” throughout.
Consider `CS(=O)(=O)CCNCc1ccc(-c2ccc3ncnc(Nc4ccc(OCc5cccc(F)c5)c(Cl)c4)c3c2)o1`, for which the Potency result in [1], in experiment [2], in experiment [3], in [4], in [5] and in [6] was “inactive” in each case. For the same compound, the Potency result in experiment [7], in experiment [8], in experiment [9] and in experiment [10] was “inactive” in each case.
